The values below come from PubChem BioAssay AID1508622 (National Center for Advancing Translational Sciences (NCATS), 2021).

Active and inactive are the calls of the source. A call without a number means that no potency is given here. Calls come from the whole dose curve; as a rule, active = well fitted activation curve with a large enough effect; inconclusive = small, poorly fitted or top-dose-only effect; inactive = no such curve, though single readings can be large or run the other way.

This assay in a line: Confirmatory qHTS for Identification of Small Molecule Activators of Huntingtin-Antisense Promoter Activity. Particulars: HEK293 HTT-AS promoter firefly luciferase reporter, 24 h; series mostly up to 57.5 µM. The method, boiled down:
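Activity normalized between vehicle control (0%) and zero RLU (-100%) from firefly luminescence (Dual-Glo). Compounds, up to 57.5 uM final, incubated 24 h at 37C on HEK293 reporter cells plated 24 h earlier.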
With `Cc1cccc(-n2nc(C)c(C(=O)N3CCN(c4ccccc4)CC3)c2-n2cccc2)c1`, the Potency entry was “inactive”.

With `COc1ccc(C(=O)Nc2ccc(-c3cc4ccccc4oc3=O)c(C)c2)cc1Br`, the Potency entry was “inactive”.

`COc1ccccc1C(=O)N1c2ccccc2C(C)(c2ccc(Cl)cc2)CC1(C)C` (centres undefined): the Potency entry is “inactive”.

Take `CCOC(=O)c1cc2c(=O)n3ccccc3nc2n(CC2CCCO2)c1=NC(=O)c1cc(C)cc(C)c1` (centres undefined): the Potency entry is “inactive”.

For `CCOc1ccccc1CNC(=O)c1ccc2nc(Cc3ccc(OC)cc3)oc2c1`, the Potency entry was “inactive”.

As to `Cc1ccccc1Cn1c(=O)n(Cc2ccco2)c(=O)c2oc3ccccc3c21`, the Potency result was “inactive”.

Regarding `COc1ccc(C2C=C(c3ccc(Br)cc3)Nc3nnnn32)c(OC)c1` (centres undefined), the Potency entry is “inactive”.

As for `CCS(=O)(=O)c1ccc(C(=O)N2CCN(c3nc4c(OC)ccc(C)c4s3)CC2)cc1`, the Potency result was “inactive”.

With `Cc1c(Cl)ccc2sc(N3CCN(C(=O)CCS(=O)(=O)c4ccc(F)cc4)CC3)nc12`, the Potency result was “inactive”.

For `COc1cc(CCC(=O)NCc2ccc3c(c2)CCN3C(=O)c2ccccc2)cc(OC)c1OC`, the Potency result is “inactive”.

In the case of `COc1ccc(Nc2c3c(nc4ccc(NC(=O)/C=C/c5cccc(OC)c5OC)cc24)CCCC3)cc1OC`, the Potency result is “inactive”.

As for `C#CCOc1ccc(-c2nnc(Nc3cccc(C)c3)c3ccccc23)cc1`, the Potency result was “inactive”.

Take `CCN(C(=O)C1CCC(CNS(=O)(=O)c2cccc3nsnc23)CC1)c1ccccc1` (centres undefined): the Potency result was “inactive”.

Turning to `CCC(=O)N1CCCc2cc(S(=O)(=O)N3CCC(C(=O)Nc4ccccc4CC)CC3)ccc21`, the Potency result was “inactive”.

In the case of `COc1cc2ccccc2cc1C(=O)N1CCN(c2nc3ccc(F)cc3s2)CC1`, the Potency result was “inactive”.

For `O=C(Nc1cccc(Cl)c1)c1c(NC(=O)C(F)(F)F)sc2c1CCCC2`, the Potency entry was “inactive”.

Take `O=C(CCc1cn(Cc2ccc(F)cc2)c2ccccc12)NC1CCCCC1`: the Potency result is “inactive”.

Turning to `CC(C)c1ccc(Cc2cnc(NC(=O)c3ccc4c(c3)CC(c3ccccc3)OC4=O)s2)cc1` (centres undefined), the Potency result is “inactive”.

`CC(=O)c1cccc(NS(=O)(=O)c2cccc(S(=O)(=O)c3ccc(Br)cc3)c2)c1`: the Potency entry was “inactive”.

With `CCOC(=O)C1CCCN(C(=O)Cn2ncc3c(C)n(Cc4ccc(F)cc4)c(C)c3c2=O)C1` (centres undefined), the Potency entry is “inactive”.

Turning to `CCCC(=O)c1ccc(OC(=O)c2c(-c3ccccc3Cl)noc2C)cc1`, the Potency result is “inactive”.

Regarding `CCc1ccc2oc(C(=O)NCCc3ccc(OC)c(OC)c3)cc(=O)c2c1`, the Potency entry is “inactive”.

Consider `Cc1ccc(S(=O)(=O)NCCc2csc(-c3cccc(F)c3)n2)cc1`, for which the Potency entry was “inactive”.

`Cc1ccc(CCNC(=O)C2CCN(c3nnc(-n4cccc4CNc4ccc(C)cc4)s3)CC2)cc1`: the Potency result is “inactive”.

Consider `COc1ccc(S(=O)(=O)Nc2cc3c(C(=O)OC(C)C)c(C)oc3c3ccccc23)cc1`, for which the Potency entry was “inactive”.

On to `CCc1nnc(NC(=O)c2nc(S(=O)(=O)Cc3cccc(C)c3)ncc2Cl)s1`, for which the Potency result was “inactive”.

With `CCC(=O)C1=C(c2cccc([N+](=O)[O-])c2)N(C(=O)CC)n2c(nnc2C2CCCCC2)S1`, the Potency entry was “inactive”.

With `COc1ccc2sc(N(Cc3cccnc3)C(=O)c3ccc4c(c3)OCCO4)nc2c1`, the Potency result was “inactive”.

Regarding `COc1ccc(N2CCN(C(=O)c3cc4c(-c5ccccc5F)nn(C)c4s3)CC2)cc1`, the Potency result is “inactive”.

For `CCCS(=O)(=O)NCCc1sc2nc(-c3ccc(F)cc3)nn2c1C`, the Potency entry is “inactive”.

As to `CCn1cc(C(=O)N2CCN(c3ccc(C)cc3)C(C)C2)c(=O)c2cc(S(=O)(=O)N3CCCC3)ccc21` (centres undefined), the Potency entry was “inactive”.

Consider `COc1cccc(N2CCN(C(=O)c3ccc4nc(N5CCC(C)CC5)sc4c3)CC2)c1`, for which the Potency result was “inactive”.

Regarding `O=c1[nH]c2ccc(NCc3ccc(-c4ccccc4)o3)cc2[nH]1`, the Potency result was “inactive”.

As for `CCN(CC)S(=O)(=O)c1ccc(NC(=O)CCc2c(C)nc3cc(-c4ccc(Cl)cc4)nn3c2C)cc1`, the Potency result was “inactive”.

Turning to `CCOC(=O)c1cc(C)n(CC2CCC(C(=O)Nc3ccc(Cl)cc3)CC2)c1C` (centres undefined), the Potency entry was “inactive”.

`CCOc1ccc(C(=O)NCc2ccc3c(c2)CCN3C(=O)c2ccccc2)cc1`: the Potency entry is “inactive”.

As to `Cc1ccc(C)c(N2CCN(C(=O)c3nn(C)c4c3CS(=O)(=O)c3ccccc3-4)CC2)c1`, the Potency entry was “inactive”.

Turning to `Cc1ccccc1-c1noc(CSc2nc3ccccc3[nH]2)n1`, the Potency result was “inactive”.

In the case of `COc1ccc(OC)c(-c2nnc3ccc(-c4ccc(OC)c(O[C@@H]5CCOC5)c4)nn23)c1`, the Potency entry is “inactive”.
